We go through 29 molecules from PubChem BioAssay (EPA / NIEHS).

Records with an inconclusive call do not appear. The source holds several records for some structures; these can differ, active in one and inactive in another. Active and inactive are the calls of the source. How the source made its calls, unless noted: active means hit-call score of the fitted dose curve at least 0.9, where 1 is the maximum; inconclusive means response in the unintended direction; inactive means score below 0.9.

Read-out in assay [1]: glucuronosyltransferase (UGT1A1), UGT1A1 (gene 54658)
Kind of assay: CLD_UGT1A1_24hr: CellzDirect (CLD) Gene Expression Assay for glucuronosyltransferase (UGT1A1) at 24 hours (AID 2283696). The procedure, abridged: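 UGT1A1 transcript induction was measured by quantitative nuclease protection assay (chemiluminescence) in human hepatocyte cultures 24 h after daily fresh dosing, with 0.2% DMSO as vehicle and baseline.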

Read-out in assay [2]: Cytochrome P450 2C19 (Homo sapiens) (UniProt P33261)
The experiment in a line: CLD_CYP2C19_48hr: CellzDirect (CLD) Gene Expression Assay for xenobiotic metabolism (CYP2C19) at 48 hours (AID 2283700).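 Further: fitted upward so actives raise CYP2C19 mRNA above the 0.2% DMSO vehicle.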 The method in brief: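 CYP2C19 mRNA induction read by chemiluminescent quantitative nuclease protection assay after 48 h, with fresh compound added daily for two days to cultured human liver hepatocytes. Activity fitted upward against 0.2% DMSO vehicle.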

Read-out in assay [3]: xenobiotic metabolism (CYP1A2), CYP1A2 (gene 1544)
Kind of assay: CLD_CYP1A2_48hr: CellzDirect (CLD) Gene Expression Assay for xenobiotic metabolism (CYP1A2) at 48 hours (AID 2283703). The method in brief: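 Cytotoxicity was flagged yes/no from morphology, while CYP1A2 transcript induction was detected by qNPA chemiluminescence after a 48-hour exposure. Human primary hepatocyte cultures from separate donors received fresh dosing solutions daily over two days, with 0.2% DMSO as vehicle and baseline.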

Read-out in assay [4]: glucuronosyltransferase (UGT1A1), UGT1A1 (gene 54658)
The experiment in a line: CLD_UGT1A1_48hr: CellzDirect (CLD) Gene Expression Assay for glucuronosyltransferase (UGT1A1) at 48 hours (AID 2283709).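 Further: actives increase expression relative to DMSO so potency refers to induction.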 The procedure, abridged:
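Quantitative nuclease protection assay (chemiluminescent) for UGT1A1 mRNA at 48 h in human hepatocyte cultures from two donors, redosed daily with fresh solutions. Induction fitted relative to 0.2% DMSO; phase-contrast morphology annotated cytotoxicity.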

Read-out in assay [5]: alkyl and aryl transferase (GSTA2), GSTA2 (gene 2939)
Kind of assay: CLD_GSTA2_48hr: CellzDirect (CLD) Gene Expression Assay for alkyl and aryl transferase (GSTA2) at 48 hours (AID 2283708).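 Further: active means mRNA induction above DMSO vehicle baseline.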 The method in brief: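 GSTA2 mRNA quantified by qNPA chemiluminescence in human primary hepatocyte lysates after 48 h of daily fresh chemical dosing. Increases fitted against 0.2% DMSO vehicle baseline; cytotoxicity from morphology annotated yes/no.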

Assay [6] can be described thus: STM_H9_OrnithineISnorm_perc: Stemina devTOX quickPredict H9 human embryonic stem cell (hESC)-based Assay for Ornithine (ORN) Metabolite Biomarker, Normalized (AID 2283712; active means hit-call score of the fitted dose curve at least 0.9, where 1 is the maximum; inactive means score below 0.9;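 further: ornithine released into spent medium during last day measured by mass spectrometry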). The procedure, abridged: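 UPLC-HRMS readout: endogenous ornithine EIC area / 13C-ORN internal standard, then % of 0.1% DMSO median. H9 hESCs (pluripotent), 72h exposure, re-dosed with fresh media q24h; last 24-h spent media, deproteinized in 40% acetonitrile.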

Assay [7] in a line: STM_H9_CystineISnorm_perc: Stemina devTOX quickPredict H9 human embryonic stem cell (hESC)-based Assay for Cystine (CYSS) Metabolite Biomarker, Normalized (AID 2283713; active means hit-call score of the fitted dose curve at least 0.9, where 1 is the maximum; inactive means score below 0.9). The procedure, abridged: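 UPLC-HRMS read-out: endogenous cystine peak area in spent medium, normalized to isotope-labeled internal standard and to median of 0.1% DMSO controls. Pluripotent H9 cells, 72h exposure, daily medium/compound replenishment; medium from last 24h sampled.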

Assay [8] is described as follows: CEETOX_H295R_MTT_cell_viability: Viability Assessment in the CeeTox HT-H295R MTT Assay (AID 2283718; active means hit-call score of the fitted dose curve at least 0.9, where 1 is the maximum; inactive means score below 0.9). The method in brief:
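H295R cells prestimulated 48 h with 10 uM forskolin, then exposed 48 h to test chemical (0.1% DMSO final). Viability by MTT (0.5 mg/ml, 4 h, 37 C), absorbance 570/650 nm; percent change versus DMSO, bidirectional fit.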

Assay [9] can be described thus: STM_H9_OrnCyssISnorm_ratio: Stemina devTOX quickPredict H9 human embryonic stem cell (hESC)-based Assay for Ornithine (ORN):Cystine (CYSS) Ratio (AID 2283714). The method in brief:
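H9 hESC, 72h, q24h re-dose; last-day media → acetonitrile deproteinization → UPLC-HRMS. ORN:CYSS ratio from isotope-normalized EIC areas, vs 0.1% DMSO; MTX references on each plate.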

Read-out in assay [10]: xenobiotic metabolism (CYP2C9), CYP2C9 (gene 1559)
Kind of assay: CLD_CYP2C9_48hr: CellzDirect (CLD) Gene Expression Assay for xenobiotic metabolism (CYP1A2) at 48 hours (AID 2283701; active means hit-call score of the fitted dose curve at least 0.9, where 1 is the maximum; inactive means score below 0.9). The method in brief: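 mRNA level measured by quantitative nuclease protection (S1 digestion, chemiluminescent detection) in lysates of human primary hepatocytes exposed 48 h with daily re-dosing. Induction fitted positively versus 0.2% DMSO; morphology-based cytotoxicity flagged yes/no.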

Sequence of Cytochrome P450 2C19 (Homo sapiens) (P33261 whole entry, looked up): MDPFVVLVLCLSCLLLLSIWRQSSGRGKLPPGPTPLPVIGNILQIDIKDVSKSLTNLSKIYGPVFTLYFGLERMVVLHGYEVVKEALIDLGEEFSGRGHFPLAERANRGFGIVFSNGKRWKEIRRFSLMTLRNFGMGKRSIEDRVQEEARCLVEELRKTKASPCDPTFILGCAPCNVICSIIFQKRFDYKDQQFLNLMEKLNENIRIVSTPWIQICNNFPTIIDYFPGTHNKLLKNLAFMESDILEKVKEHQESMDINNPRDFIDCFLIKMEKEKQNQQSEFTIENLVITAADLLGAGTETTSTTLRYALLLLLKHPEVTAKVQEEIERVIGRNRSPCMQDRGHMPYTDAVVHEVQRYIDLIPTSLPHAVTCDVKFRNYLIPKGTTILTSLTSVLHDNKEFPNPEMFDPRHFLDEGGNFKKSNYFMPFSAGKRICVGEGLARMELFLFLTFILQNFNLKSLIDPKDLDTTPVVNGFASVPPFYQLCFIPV

For the molecule `COC(=O)c1cccc(C)c1S(=O)(=O)NC(=O)Nc1nc(OCC(F)(F)F)nc(N(C)C)n1`, the result in assay [1], in [2] and in [4] was inactive. In assay [3], the AC50 was 5.82 µM (active).
`CCC(O)=C1C(=O)CC(C(=O)O)CC1=O` (centres undefined): the result in assay [1], in assay [2], in assay [3] and in [4] was inactive.
Consider `COC(=O)c1ccc(CNS(C)(=O)=O)cc1S(=O)(=O)NC(=O)Nc1nc(OC)cc(OC)n1`, for which the outcome in assay [1], in assay [2], in [3], in assay [5] and in assay [4] was inactive.
As to `CCOC(=O)C(C)Oc1ccc(Oc2cnc3cc(Cl)ccc3n2)cc1` (centres undefined), the outcome in [1], in assay [2], in [3], in assay [4] and in assay [6] was inactive. Further, the AC50 in assay [7] is 9.92 µM (active).
For the molecule `OB(O)O`, the outcome in assay [1], in [2], in [3], in assay [4], in assay [6] and in assay [7] was inactive.
As to `CCCCCCC(C)OC(=O)COc1nc(F)c(Cl)c(N)c1Cl` (centres undefined), the result in assay [1], in [2], in assay [3], in [5] and in assay [4] was inactive.
With `CCOC(=O)C(C)Oc1ccc(Oc2nc3ccc(Cl)cc3o2)cc1` (centres undefined), the result in assay [1], in [2], in assay [3], in assay [5] and in assay [4] was inactive.
For the molecule `CCCN(CCC)C(=O)SCC`, the molecule was called inactive in assay [1], in assay [2], in [3], in assay [5], in assay [4] and in [8]. In addition, the AC50 in assay [3] was 6.32 µM (active).
Consider `CCCCC(CC)COC(=O)c1ccccc1C(=O)O` (centres undefined), for which the call in assay [1], in [2], in assay [3], in [5], in [4] and in assay [8] was inactive. The values for the AC50 in assay [6], in [7] and in assay [9] were 341 µM (active), 250 µM (active) and 283 µM (active), respectively.
`C#CCOC(=O)[C@@H](C)Oc1ccc(Oc2ncc(Cl)cc2F)cc1`: the call in [1], in [2], in assay [3], in assay [5], in [4] and in [8] was inactive. The AC50 in [6] is 65.5 µM (active); in assay [7], 11.1 µM (active); in [9] it was 86.9 µM (active).
As for `CCCOC(=O)NCCCN(C)C`, the result in assay [1], in assay [2], in assay [3], in assay [5] and in assay [4] was inactive.
With `CCCCOC(=O)[C@@H](C)Oc1ccc(Oc2ccc(C(F)(F)F)cn2)cc1`, the outcome in assay [1], in assay [2], in assay [3], in [5], in [4] and in [8] was inactive. The AC50 in assay [6] is 80.7 µM (active); in assay [7], 42.8 µM (active); in assay [9], 52.8 µM (active).
For the molecule `CCSC(=O)N(CC(C)C)CC(C)C`, the call in assay [1], in assay [2], in assay [3], in assay [5], in [4] and in [6] was inactive. The outcome in [7] and in assay [9] was inactive.
On to `CCOC(=O)COc1cc(-n2ncc(C(F)(F)F)c(C)c2=O)c(F)cc1Cl`, for which the call in assay [1], in assay [3], in assay [5] and in assay [4] was inactive.
Regarding `COc1c(Cl)ccc(Cl)c1C(=O)O`, the molecule was classed as inactive in assay [1], in [2], in assay [3], in assay [5] and in [4]. For the same molecule, the AC50 in assay [10] was 0.0267 µM (active).
Take `CCOC(=O)NCCOc1ccc(Oc2ccccc2)cc1`: the molecule was called inactive in assay [1], in assay [3] and in assay [5]. For the same molecule, the AC50 in assay [4] was 20 µM (active).
For `CCC(C)OC(=O)N1CCCCC1CCO` (centres undefined), the molecule was classed as inactive in assay [1], in assay [2], in assay [3], in assay [5] and in assay [4].
Turning to `CC1(C)C(C=C(Cl)Cl)C1C(=O)OCc1cccc(Oc2ccccc2)c1` (centres undefined), the molecule was classed as inactive in assay [1], in assay [2], in assay [5] and in assay [8]. Moreover, the AC50 in assay [3] is 9.51 µM (active); in assay [4] it was 3.97 µM (active).
For `COC(=O)CSc1cc(N=c2sc(=O)n3n2CCCC3)c(F)cc1Cl`, the AC50 was 3.17 µM (active) in assay [1]; 9.13 µM (active) in assay [10]; 5.72 µM (active) in [4]; 78.8 µM (active) in assay [6]; 83 µM (active) in [7]; 80 µM (active) in assay [9]. The result in assay [2] and in assay [3] was inactive.
As to `c1ccc(Nc2ccccc2)cc1`, the outcome in assay [1], in assay [2], in assay [5] and in assay [8] was inactive. The AC50 in assay [3] was 4.82 µM (active).
For the molecule `COC(=O)c1ccc(I)cc1S(=O)(=O)NC(=O)Nc1nc(C)nc(OC)n1`, the call in [1], in assay [2], in assay [4], in [6] and in assay [7] was inactive. In addition, the AC50 in [3] is 20 µM (active).
Regarding `Oc1ccc(C(c2ccc(O)cc2)C(Cl)(Cl)Cl)cc1`, the call in assay [1], in [2], in assay [5], in assay [4], in assay [7] and in assay [8] was inactive. The AC50 in assay [6] was 0.00653 µM (active).
Turning to `CCN(CC)C(=O)c1cccc(C)c1`, the outcome in [1], in assay [2], in [3] and in assay [4] was inactive.
Consider `COC(=O)c1ccccc1S(=O)(=O)NC(=O)Nc1nc(OC(F)F)cc(OC(F)F)n1`, for which the result in assay [1], in assay [2] and in [4] was inactive. The AC50 in assay [3] was 11 µM (active).
In the case of `CCCCOC(=O)C(C)Oc1ccc(Oc2ccc(C(F)(F)F)cn2)cc1` (centres undefined), in assay [1], the AC50 is 20 µM (active). Also, the outcome in [2], in assay [6], in [7] and in [9] was inactive.
Turning to `COc1nc(C)nc(NC(=O)NS(=O)(=O)c2ccccc2OCCCl)n1`, the result in assay [1], in [2], in [5] and in [4] was inactive.
Turning to `CCOC(=O)[C@H](C)Oc1ccc(Oc2nc3ccc(Cl)cc3o2)cc1`, the molecule was classed as inactive in assay [1], in assay [5] and in [4]. The AC50 in assay [3] was 20 µM (active).
As to `COC(=O)c1c(Cl)nn(C)c1S(=O)(=O)NC(=O)Nc1nc(OC)cc(OC)n1`, the outcome in [1], in assay [5] and in [4] was inactive. The AC50 in [3] was 1.13 µM (active).
`CCCOC(=O)c1ccc(C(=O)OCCC)nc1`: the outcome in assay [2] was inactive.
